High-throughput results from PubChem BioAssay.
This is a sample that favours compounds with a hit; in the whole collection about 5.3% have one here.
Vaccinia mCherry = vaccinia inhibition (mCherry reporter) | AID 720579 | Vaccinia virus mCherry reporter infection, fluorescence | Potency, µM (series often up to 36.5 µM), for the others: at the top dose activity change, negative = inhibition, most hits filed as inhibitors | 310,000 compounds, 0.63% hits; calls by dose curve; tested in A549 cells; further: nearly all actives have a fitted effect of over 35% in size
FMDV inh = foot and mouth disease virus antiviral activity. 410,000 compounds, 1.2% hits. Potency, µM (doses to about 57.9 µM), inactives show at the top dose activity change, negative = inhibition, most hits filed as inhibitors. AID 1159524. FMDV antiviral cell-based qHTS; calls by dose curve; tested in HEK293T cells; further: read-out not given here; nearly all actives have a fitted effect of over 45% in size
Vaccinia Venus = inhibitors of vaccinia virus (Venus reporter) | 330,000 compounds, 0.46% hits | Potency, µM (titrated, usually from 36.5 µM), without a hit: top-dose activity change, negative = inhibition, usual class: inhibitors | AID 720580 | Vaccinia virus Venus reporter expression, fluorescence; calls by dose curve; tested in A549 cells; further: nearly all actives have a fitted effect of over 30% in size
MARV entry inh = Marburg virus entry inhibition; Marburg virus pseudotyped entry inhibition, cell reporter; Potency, µM (top dose mostly 37.8 µM), without a hit: at the highest dose activity change, negative = inhibition, most hits filed as inhibitors; 300,000 compounds, 1.8% hits; AID 540276; calls by dose curve; tested in HEK293 cells
HCV inhibitor = HCV inhibition; Potency, µM (highest dose often 41.8 µM), without a hit: at the highest dose activity change, negative = inhibition, usual class: inhibitors; Huh7.5.1 HCVcc-Cre infection, luciferase reporter, 44 h; 340,000 compounds, 3.4% hits; AID 651820; active means well fitted inhibition curve with a large enough effect; inconclusive means small, poorly fitted or top-dose-only effect, or another doubt; inactive means no such curve, though single readings can be large or run the other way
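Infectious HCV cell culture screen: compound-treated cells (1,000/well, pre-plated 4 h) are infected with HCVcc-Cre at roughly 0.5 moi and grown 44 h. Infection is quantified by luciferase signal after 15 min substrate incubation at room temperature.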
LASV entry inh = inhibitors of Lassa virus binding or cell entry. Lassa virus pseudotype entry inhibition, cell reporter. Potency, µM (titrated, usually from 37.9 µM), for the others: at the top dose activity change, negative = inhibition, actives largely listed as inhibitors. 300,000 compounds, 1.2% hits. AID 540256; calls by dose curve; tested in HEK293 cells; further: nearly all actives have a fitted effect of over 50% in size
* hit, by the source's call; i = inactive; ? = inconclusive; . = no result shown; [ ] = dose if it differs, or a comment. On the % scale 0 is the no-effect control and ±100 the full control effect; potency means the concentration at half of the fitted maximal effect.

SMILES | Vaccinia mCherry | FMDV inh | Vaccinia Venus | MARV entry inh | HCV inhibitor | LASV entry inh
CCOC(=O)C(C)=NNC(C)=O | . | . | . | -17.1%[14.2 µM] | . | .
CCOC(=O)c1ccc(N2C(=O)c3n[nH]c(-c4ccco4)c3C2c2ccc(O)c(OCC)c2)cc1 (stereo not given) | -23.1% | ? | -17.5% | 7.94µM* | . | ?
COc1ccc(-c2csc(Nc3cc(C)ccn3)n2)cc1OC | ? | -55.3% | -26.1% | ? | 10µM* | -19.1%
Cc1[nH]n2c(=O)cc(-c3ccccc3Cl)nc2c1-c1ccccc1 | ? | -22.7% | -29.2% | -25.3%[46.1 µM] | . | ?
C#CCOCCOCCOCCNc1nc(N2CCN(C(=O)CCCCCCCCCCNC(=O)Cn3cc(C[C@@H](C)O)nn3)CC2)nc(N2CCN(C(=O)CCCCCCCCCCNC(=O)[C@H](CCCCN)n3cc(C[C@@H](C)CC)nn3)CC2)n1 | ? | ? | 10µM* | . | ? | .
CN1CCN(/N=C/c2ccc(N(c3ccccc3)c3ccccc3)cc2)CC1 | -22.2% | ? | -23.4% | 1.26µM* | ? | 0.631µM*
Cn1cc(Cl)c(C(=O)Nc2nc3ccccc3s2)n1 | i | . | -11.3% | 8.2µM* | 17.8% | ?
OCC1OC(n2cnc3c(NCc4ccccc4O)ncnc32)C(O)C1O (stereo not given) | ? | -8.2% | ? | ? | -14.1% | 2.24µM*
COc1ccc(-c2nc(NC(=O)c3ccco3)sc2C)cc1 | ? | 0.7% | ? | . | . | .
C[C@H]1CC[C@]2(NC1)O[C@H]1C[C@H]3[C@@H]4CC[C@H]5C[C@@H](O)CC[C@]5(C)[C@H]4CC[C@]3(C)[C@H]1[C@@H]2C | -17.1% | -8.9% | -8.5% | . | . | .
CCS(=O)(=O)c1ccc(N=Nc2ccc(O)c3ncccc23)c(OC)c1 | 7.94µM* | ? | ? | ? | ? | ?
Cc1cc(C)nc(S[C@@H]2C[C@@H](C(=O)N3CCCN(C)CC3)N(Cc3cc(F)ccc3F)C2)n1 | -12.5% | -3.8% | -5.6% | . | . | .
COc1cc(-c2cc(OC)c3c(C)oc(C)c3c(=O)c2)ccc1OC(=O)c1ccccc1Cl | -16.7% | ? | 7.9% | ? | . | -2.1%[46.1 µM]
CCN(CC)CCNC1=NCCn2c1cc1cc(OC)ccc12 | . | -5.6% | . | ? | 6.31µM* | 8.2µM*
Cc1ccc(-c2nnc(Nc3ccc(F)cc3)c3ccccc23)cc1S(=O)(=O)NC(C)C | -18.5% | 10.5% | -29.7% | -17.4%[46.1 µM] | . | 13.9%[46.1 µM]
Cc1nc2c(-c3ccc(Cl)cc3)cnn2c(N)c1-c1ccc(F)cc1 | . | 0.794µM* | . | . | -3.3% | .
NC(=S)N/N=C1\CC(n2nnn(-c3cccc(Cl)c3)c2=S)C2COC1O2 (stereo not given) | 11.2µM* | -19.5% | ? | ? | -3.3% | -14.4%
COCCNC(=O)c1ccc(C)c(S(=O)(=O)Nc2ccc(C)cc2)c1 | . | 71.1% | . | -1.4% | 12.4% | 0.8%
Cc1ccc(F)cc1C(=O)N1CCC1(C)C(=O)O (stereo not given) | 16.7% | -17.7% | 1.7% | . | . | .
CCOC(=O)CSc1nc2ccccc2c(=O)n1Cc1ccco1 | -4.9% | . | -15.2% | -2.4% | 12.6µM* | -14.5%
Cc1ccc(NC(=O)CC2CC2)cc1-c1ccc(C(=O)NCC2CC2)cc1 | . | . | . | . | . | 3.97µM*
COc1cc(NC(=O)c2ccc(Cl)cc2)c(OC)cc1NC(=O)CN1CCCCC1 | -25.6% | -16.9% | -29.4% | -27.4%[46.1 µM] | 7.94µM* | -22.1%
CN(CC(=O)Nc1ccc(F)cc1)C(=O)C1CCN(S(=O)(=O)c2ccc3c(c2)OCCO3)CC1 | -4.6% | -20.7% | 0.2% | -6.9%[46.1 µM] | ? | 2.1%
COc1ccccc1CN1CCC(n2nccc2NC(=O)CCc2ccccc2)CC1 | -11.3% | -1.0% | -8.2% | ? | 0.9% | 1.7%[46.1 µM]
CC(=O)c1c(C)[nH]c(C(=O)Nc2nc(C)cs2)c1C | -5.5% | -86.7% | -1.0% | 1.78µM* | -24.2% | 2.24µM*
SMILES | Vaccinia mCherry | FMDV inh | Vaccinia Venus | MARV entry inh | HCV inhibitor | LASV entry inh
Cc1ccc(N=Nc2ccc(O)c3ncccc23)cc1C | . | 41.0% | . | . | ? | .
CCCCS(=O)(=O)c1oc(-c2ccc(F)cc2)nc1S(=O)(=O)c1ccccc1 | -19.4%[7.34 µM] | 31.6µM* | -16.7%[7.34 µM] | ? | . | ?
O=C(c1ccc(Cl)c(S(=O)(=O)Nc2ccc(F)cc2)c1)N1CCN(c2ccccn2)CC1 | . | -4.7% | . | 14.6µM* | -1.2% | ?
CC(OC(=O)C1CCN(S(=O)(=O)c2ccc(C(C)(C)C)cc2)CC1)C(=O)N(C)C1CCCCC1 (stereo not given) | . | 39.8µM* | . | . | ? | .
Nc1cccc(/C=C2\C=Cc3ccccc32)c1 | -12.9% | . | -12.1% | . | . | .
COc1ccc(-c2csc(NC(=O)COC(=O)Cc3ccccc3)n2)cc1OC | . | . | . | -1.5% | -10.7% | 3.6%
CCOC(=O)c1c(C(=O)OCC)c2c3ccccc3cc(C)n2c1C(=O)OC | . | . | . | 1.5%[14.2 µM] | . | .
Cc1onc(-c2c(Cl)cccc2Cl)c1-c1nnc(-c2ccc(Cl)cc2)o1 | -5.3% | ? | -12.6% | ? | 17.8µM* | ?
O=C(Nc1ccccc1)C1=C[C@@H](C2CCCCC2)C[C@@H](OCCCCO)O1 | i | -3.3% | -21.6% | . | 0.316µM* | .
COc1cc(=O)n2c(c1C(=O)NC(C)c1ccco1)CCN(Cc1ccnc3ccccc13)CC2 (stereo not given) | -7.2% | 4.1% | -3.4% | . | . | .
N#Cc1ccccc1Cn1c(=O)n(Cc2ccc(C(=O)NC3CCN(Cc4ccccc4)CC3)cc2)c(=O)c2ccccc21 | -28.0% | 3.9% | -25.1% | -2.5%[46.1 µM] | . | -1.4%[46.1 µM]
Cc1cc(/C=c2/sc3nc4ccccc4n3c2=O)c(C)n1-c1ccccn1 | . | 0.0316µM* | . | ? | ? | 0.206µM*
CCOc1ccc(Nc2cc(C)nc(-n3nc(C)cc3C)n2)cc1 | ? | 20µM* | 15.8µM* | 0.251µM* | ? | ?
COc1cc(C(=O)OCCc2cc3ccccc3c(=O)o2)cc(OC)c1OC | -12.3% | ? | -16.4% | . | 3.55µM* | .
C/C(=N/NC(=O)c1cc(-c2cccc([N+](=O)[O-])c2)n[nH]1)c1cccc(O)c1 | . | -17.8% | . | . | -0.7% | .
CC1=Nc2ccccc2/C1=C/c1sc(=N)n(-c2nccs2)c1O | -19.5%[1.46 µM] | ? | ? | 10µM* | -23.8% | 10µM*
Cc1ccc(-c2cc(C(F)F)nc(S(C)(=O)=O)n2)cc1 | -0.7% | 31.6µM* | -4.4% | ? | ? | ?
CCCCN(CC)C(=O)CCCn1c(=O)c2cccn2c2ccccc21 | -6.3% | -21.9% | -8.7% | . | . | -23.8%[46.1 µM]
Cc1ccc(C(=O)N[C@@H](C)CN2C3=NC[C@H](Cc4ccccc4)N3C[C@H]2Cc2ccc(O)cc2)cc1Br | ? | -24.5% | 12.6µM* | . | -8.5% | .
CCCCNS(=O)(=O)c1ccc(NC(=O)C(Sc2ccccc2)c2ccccc2)cc1 (stereo not given) | ? | 0.0% | 10µM* | ? | ? | 9.2µM*
CC(C)CON=C1C[C@@H](O)[C@@H](O)[C@@H]2[C@H]3C(=O)N(C4CCCCC4)C(=O)[C@@H]3CC[C@@H]12 | . | . | . | -20.1%[14.2 µM] | . | -25.6%[14.3 µM]
COc1ccc(Cl)cc1NC(=O)Cn1c(=O)n(-c2ccc(C)cc2)c(=O)c2ccc(C(=O)NCc3ccccc3Cl)cc21 | -1.4% | 6.8% | ? | 6.4%[46.1 µM] | . | ?
